# Measured values reported in PubChem BioAssay AID1159580 (chemical genetic matrix, 2015).
# Hit rate of the full screen: of about 5,500 compounds, about 2,000 (36%) were called active. Not shown: some 18% with an inconclusive outcome. Some of the results follow. Unmarked numbers belong to inactive results. No stated cut-off is given here; in the data, active means normalized growth mostly below about 0.91 (no sharp cut-off); inconclusive means no clear call, values can overlap the other calls; inactive means mostly above about 0.92.
# Experiment: chemical genetic growth profiling, strain panel (AID 1159580);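 further: tested at 20 µM; growth read once vehicle control cultures reached saturation at 30 °C; 1 = growth at the plate median or of vehicle wells; lower values mean less growth of the strain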
# Settings: growth OD
smiles,measurement,setting,value
CC(=O)O[C@H]1C(=O)[C@@]2(C)C([C@H](OC(=O)c3ccccc3)[C@]3(O)C[C@H](OC(=O)[C@H](O)[C@@H](NC(=O)c4ccccc4)c4ccccc4)C(C)=C1C3(C)C)[C@]1(OC(C)=O)CO[C@@H]1C[C@@H]2O (stereo partly specified),normalized growth,"S. cerevisiae deletion strains, locus YJR066W, strain TOR1, hits give low values",0.943
same,normalized growth,"S. cerevisiae deletion strains, locus YJR075W, strain HOC1, hits give low values",1.04
same,normalized growth,"S. cerevisiae deletion strains, locus YKL009W, strain mrt4, hits give low values",0.636 (active)
same,normalized growth,"S. cerevisiae deletion strains, locus YKL068W, hits give low values",0.781 (active)
same,normalized growth,"S. cerevisiae deletion strains, locus YKL085W, strain MDH1 (second series), hits give low values",0.884 (active)
same,normalized growth,"S. cerevisiae deletion strains, locus YKL085W, strain MDH1, hits give low values",0.884 (active)
same,normalized growth,"S. cerevisiae deletion strains, locus YKL160W, strain elf1, hits give low values",1.01
same,normalized growth,"S. cerevisiae deletion strains, locus YKL190W, strain CNB1, hits give low values",1.02
same,normalized growth,"S. cerevisiae deletion strains, locus YKR026C, strain gcn3, hits give low values",0.999
same,normalized growth,"S. cerevisiae deletion strains, locus YKR091W, strain srl3, hits give low values",1
same,normalized growth,"S. cerevisiae deletion strains, locus YLL001W, strain dnm1, hits give low values",1.05
same,normalized growth,"S. cerevisiae deletion strains, locus YLL026W, hits give low values",0.993
same,normalized growth,"S. cerevisiae deletion strains, locus YLL041C, strain sdh2, hits give low values",0.979
same,normalized growth,"S. cerevisiae deletion strains, locus YLR027C, strain aat2, hits give low values",0.97
same,normalized growth,"S. cerevisiae deletion strains, locus YLR039C, strain RIC1, hits give low values",1.06
same,normalized growth,"S. cerevisiae deletion strains, locus YLR058C, strain SHM2, hits give low values",1.03
same,normalized growth,"S. cerevisiae deletion strains, locus YLR102C, strain apc9, hits give low values",1.03
same,normalized growth,"S. cerevisiae deletion strains, locus YLR113W, strain HOG1, hits give low values",0.945
same,normalized growth,"S. cerevisiae deletion strains, locus YLR221C, strain rsa3, hits give low values",1.03
same,normalized growth,"S. cerevisiae deletion strains, locus YLR258W, strain gsy2, hits give low values",0.997
same,normalized growth,"S. cerevisiae deletion strains, locus YLR262C, strain YPT6 (second series), hits give low values",1.02
same,normalized growth,"S. cerevisiae deletion strains, locus YLR262C, strain YPT6, hits give low values",1.15
same,normalized growth,"S. cerevisiae deletion strains, locus YLR268W, strain sec22, hits give low values",1.06
same,normalized growth,"S. cerevisiae deletion strains, locus YLR320W, strain mms22, hits give low values",1.01
same,normalized growth,"S. cerevisiae deletion strains, locus YLR330W, strain CHS5, hits give low values",1.03
same,normalized growth,"S. cerevisiae deletion strains, locus YLR342W, strain FKS1 (second series), hits give low values",1.06
same,normalized growth,"S. cerevisiae deletion strains, locus YLR342W, strain FKS1, hits give low values",1
same,normalized growth,"S. cerevisiae deletion strains, locus YLR357W, strain rsc2, hits give low values",1
same,normalized growth,"S. cerevisiae deletion strains, locus YLR370C, strain arc18, hits give low values",1.02
same,normalized growth,"S. cerevisiae deletion strains, locus YLR371W, strain rom2, hits give low values",1.03
same,normalized growth,"S. cerevisiae deletion strains, locus YLR384C, strain iki3, hits give low values",0.982
same,normalized growth,"S. cerevisiae deletion strains, locus YLR418C, strain cdc73, hits give low values",1.25 [resistant] (active)
same,normalized growth,"S. cerevisiae deletion strains, locus YML016C, strain PPZ1, hits give low values",1.03
same,normalized growth,"S. cerevisiae deletion strains, locus YML032C, strain rad52, hits give low values",1.05
same,normalized growth,"S. cerevisiae deletion strains, locus YML120C, strain ndi1, hits give low values",1.02
same,normalized growth,"S. cerevisiae deletion strains, locus YML124C, strain tub3, hits give low values",1.11 [resistant] (active)
same,normalized growth,"S. cerevisiae deletion strains, locus YMR058W, strain fet3, hits give low values",0.968
same,normalized growth,"S. cerevisiae deletion strains, locus YMR078C, strain ctf18, hits give low values",1.1 [resistant] (active)
same,normalized growth,"S. cerevisiae deletion strains, locus YMR125W, strain sto1, hits give low values",1.01
same,normalized growth,"S. cerevisiae deletion strains, locus YMR129W, hits give low values",0.987
same,normalized growth,"S. cerevisiae deletion strains, locus YMR205C, strain PFK2, hits give low values",1.02
same,normalized growth,"S. cerevisiae deletion strains, locus YMR223W, strain ubp8, hits give low values",1.12 [resistant] (active)
same,normalized growth,"S. cerevisiae deletion strains, locus YMR231W, strain pep5, hits give low values",0.983
same,normalized growth,"S. cerevisiae deletion strains, locus YMR263W, strain SAP30, hits give low values",1.06
same,normalized growth,"S. cerevisiae deletion strains, locus YMR307W, strain GAS1, hits give low values",1.09
same,normalized growth,"S. cerevisiae deletion strains, locus YNL067W, strain RPL9B, hits give low values",1.02
same,normalized growth,"S. cerevisiae deletion strains, locus YNL071W, strain lat1, hits give low values",0.972
same,normalized growth,"S. cerevisiae deletion strains, locus YNL128W, strain TEP1, hits give low values",1.05
same,normalized growth,"S. cerevisiae deletion strains, locus YNL153C, strain GIM3, hits give low values",1.03
same,normalized growth,"S. cerevisiae deletion strains, locus YNL183C, strain NPR1, hits give low values",0.952
same,normalized growth,"S. cerevisiae deletion strains, locus YNL209W, strain ssb2, hits give low values",1.01
same,normalized growth,"S. cerevisiae deletion strains, locus YNL233W, strain BNI4, hits give low values",1.02
same,normalized growth,"S. cerevisiae deletion strains, locus YNL248C, strain rpa49, hits give low values",0.783 (active)
same,normalized growth,"S. cerevisiae deletion strains, locus YNL250W, strain rad50, hits give low values",0.921
same,normalized growth,"S. cerevisiae deletion strains, locus YNL271C, strain bni1, hits give low values",1
same,normalized growth,"S. cerevisiae deletion strains, locus YNL298W, strain CLA4, hits give low values",0.941
same,normalized growth,"S. cerevisiae deletion strains, locus YNL307C, strain MCK1, hits give low values",1.03
same,normalized growth,"S. cerevisiae deletion strains, locus YNL322C, strain KRE1 (second series), hits give low values",0.986
same,normalized growth,"S. cerevisiae deletion strains, locus YNL322C, strain KRE1, hits give low values",1.03
same,normalized growth,"S. cerevisiae deletion strains, locus YNR049C, strain mso1, hits give low values",1
same,normalized growth,"S. cerevisiae deletion strains, locus YNR052C, strain pop2, hits give low values",1.09 [resistant] (active)
same,normalized growth,"S. cerevisiae deletion strains, locus YOL006C, strain TOP1, hits give low values",1.01
same,normalized growth,"S. cerevisiae deletion strains, locus YOL012C, strain htz1",2.06
same,normalized growth,"S. cerevisiae deletion strains, locus YOL147C, strain pex11, hits give low values",1.05
same,normalized growth,"S. cerevisiae deletion strains, locus YOR001W, strain rrp6, hits give low values",0.902
same,normalized growth,"S. cerevisiae deletion strains, locus YOR061W, strain CKA2, hits give low values",1.03
same,normalized growth,"S. cerevisiae deletion strains, locus YOR069W, strain VPS5, hits give low values",1.02
same,normalized growth,"S. cerevisiae deletion strains, locus YOR070C, strain gyp1, hits give low values",0.995
same,normalized growth,"S. cerevisiae deletion strains, locus YOR080W, strain dia2, hits give low values",1.01
same,normalized growth,"S. cerevisiae deletion strains, locus YOR083W, strain WHI5, hits give low values",1.01
same,normalized growth,"S. cerevisiae deletion strains, locus YOR106W, strain vam3, hits give low values",0.987
same,normalized growth,"S. cerevisiae deletion strains, locus YOR136W, strain idh2, hits give low values",1.1 [resistant] (active)
same,normalized growth,"S. cerevisiae deletion strains, locus YOR144C, strain elg1, hits give low values",1.1 [resistant] (active)
same,normalized growth,"S. cerevisiae deletion strains, locus YOR231W, strain MKK1, hits give low values",0.964
same,normalized growth,"S. cerevisiae deletion strains, locus YOR265W, strain rbl2, hits give low values",0.999
same,normalized growth,"S. cerevisiae deletion strains, locus YOR270C, strain vph1, hits give low values",0.866
same,normalized growth,"S. cerevisiae deletion strains, locus YOR290C, strain snf2, hits give low values",1.02
same,normalized growth,"S. cerevisiae deletion strains, locus YOR316C, strain cot1, hits give low values",1.06
same,normalized growth,"S. cerevisiae deletion strains, locus YPL051W, strain arl3, hits give low values",0.987
same,normalized growth,"S. cerevisiae deletion strains, locus YPL055C, strain LGE1, hits give low values",1.1
same,normalized growth,"S. cerevisiae deletion strains, locus YPL078C, strain atp4, hits give low values",0.956
same,normalized growth,"S. cerevisiae deletion strains, locus YPL106C, strain sse1, hits give low values",1.04
same,normalized growth,"S. cerevisiae deletion strains, locus YPL240C, strain hsp82, hits give low values",0.994
same,normalized growth,"S. cerevisiae deletion strains, locus YPL241C, strain CIN2, hits give low values",1.04
same,normalized growth,"S. cerevisiae deletion strains, locus YPL256C, strain CLN2, hits give low values",1.1
same,normalized growth,"S. cerevisiae deletion strains, locus YPR119W, strain clb2, hits give low values",1.03
same,normalized growth,"S. cerevisiae deletion strains, locus YPR141C, strain kar3, hits give low values",0.94
same,normalized growth,"S. cerevisiae deletion strains, locus YPR163C, strain tif3, hits give low values",1.05
same,normalized growth,"S. cerevisiae deletion strains, locus YPR167C, strain met16, hits give low values",1.08 [resistant] (active)
same,normalized growth,"S. cerevisiae deletion strains, strain wtn01, hits give low values",1.09
same,normalized growth,"S. cerevisiae strains, strain wild type, hits give low values",0.995
